# Data reported in PubChem BioAssay.
# Where “and” joins values, the source holds several entries; their conditions need not be identical. Identical values can stand only once. Calls of active or inactive are those of the source.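 How the source made its calls, unless noted: active means compounds whose cell count with miR-34 switched on is under 0.7 times the count with it off; inactive means the rest.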
# Experiments:
# [1] = stimulators of nuclear beta-catenin in C2C12, primary screen, imaging, WNT3A-conditioned medium, mouse C2C12, NPC library (AID 1117326; in the data active means nuclear beta-catenin stimulation mostly above about 4.2%, no sharp cut-off; inactive means mostly below about 10%); details: stronger effect = higher value
# [2] = stimulators of insulin release from INS-1E, primary screen, cell-based, 5 mM glucose, NPC library (AID 1117329;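 active means compound raises insulin release from rat beta cells at 5 mM glucose, no numeric limit stated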); details: rat INS-1E insulin secretion, at 10 µM, stronger effect = higher value
# [3] = growth inhibition of GSK3B-pretreated HCT116 cells – cell-based, CellTiter-Glo, 0.2 to 20 µM (AID 1117336;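 active means compounds lowering colon cancer cell viability after pretreatment blocking the GSK3B kinase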); details: HCT116 viability after GSK3B inhibitor, at 20 µM, stronger effect = higher value
# [4] = inhibition of endothelial tube formation, primary screen, imaging, VEGF stimulated, CD31 staining, tube area, NPC library (AID 1117340;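 active means compound that reduces growth-factor-driven endothelial tube area in a mixed cell culture, no cutoff stated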); details: VEGF-stimulated ADSC/ECFC co-culture, at 10 µM, stronger effect = higher value
# [5] = glucagon-like peptide 1 release enhancers, primary assay, NCI-H716 cell line, NPC library (AID 1117341;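 active means compound raises GLP1 secretion from the human gut endocrine cells, with no numeric limit stated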); details: NCI-H716 cells, at 10 µM, stronger effect = higher value
# [6] = HCT116 colon cancer cell growth inhibition, primary screen, CellTiter-Glo luminescence, NPC library (AID 1117342;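 active means compounds that lower survival of HCT116 colon cancer cells in the luminescence readout, no numeric limit stated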); details: at 20 µM (top of the series)
# [7] = CellTiter-Glo luminescent readout of SW480 viability loss, NPC library primary (AID 1117343;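 active means compounds that lower viability of the colon cancer cells in the luminescence readout, with no numeric limit stated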); details: CellTiter-Glo luminescence; at 20 µM (top of the series) unless noted
# [8] = decreased DLD-1 cellular survival, CellTiter-Glo luminescent readout, NPC compound collection, primary HTS (AID 1117346;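 active means compounds that lower survival of DLD-1 colon cancer cells in the luminescence readout, no cutoff given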); details: DLD-1 viability, CellTiter-Glo luminescence; at 20 µM (top of the series)
# [9] = differential killing of epithelial or mesenchymal cells, primary screen, imaging, PC-3E GFP, TEM4-18 mCherry, co-culture (AID 1345086;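 active means compounds killing one labelled cell type while sparing the other, by normalised counts and ratio limits, not self-fluorescent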;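 on all read-outs here: cells exposed to compound for 72 h before imaging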;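 on red/green cell ratio (normalised): normalised mesenchymal count divided by normalised epithelial count so high means epithelial killing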); details: imaging cell counts, at 1 µM; for red/green cell ratio (normalised): actives lie on both sides, counts scaled to control wells, 1 = unselective
# [10] = sensitizers of A549 cells to miR-34 induction, primary screen, imaging, A549 dox-inducible miR-34, nuclei and caspase counts (AID 1347080); details: A549 miR-34 inducible, Hoechst nuclei count, 48 h
# [11] = molecular target: NAD(+) hydrolase SARM1 (Homo sapiens) (UniProt Q6SZW1); assay: SARM1 TIR NADase inhibitors, cell lysate, NAD-Glo luminescence (AID 1508614;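 active means compound whose remaining NAD level is above about 45 nM, limit read from the data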); details: SAM-TIR HEK293T lysate NADase, at 1 µM, stronger effect = higher value
# NAD(+) hydrolase SARM1 (Homo sapiens), sequence (Q6SZW1 whole entry, looked up): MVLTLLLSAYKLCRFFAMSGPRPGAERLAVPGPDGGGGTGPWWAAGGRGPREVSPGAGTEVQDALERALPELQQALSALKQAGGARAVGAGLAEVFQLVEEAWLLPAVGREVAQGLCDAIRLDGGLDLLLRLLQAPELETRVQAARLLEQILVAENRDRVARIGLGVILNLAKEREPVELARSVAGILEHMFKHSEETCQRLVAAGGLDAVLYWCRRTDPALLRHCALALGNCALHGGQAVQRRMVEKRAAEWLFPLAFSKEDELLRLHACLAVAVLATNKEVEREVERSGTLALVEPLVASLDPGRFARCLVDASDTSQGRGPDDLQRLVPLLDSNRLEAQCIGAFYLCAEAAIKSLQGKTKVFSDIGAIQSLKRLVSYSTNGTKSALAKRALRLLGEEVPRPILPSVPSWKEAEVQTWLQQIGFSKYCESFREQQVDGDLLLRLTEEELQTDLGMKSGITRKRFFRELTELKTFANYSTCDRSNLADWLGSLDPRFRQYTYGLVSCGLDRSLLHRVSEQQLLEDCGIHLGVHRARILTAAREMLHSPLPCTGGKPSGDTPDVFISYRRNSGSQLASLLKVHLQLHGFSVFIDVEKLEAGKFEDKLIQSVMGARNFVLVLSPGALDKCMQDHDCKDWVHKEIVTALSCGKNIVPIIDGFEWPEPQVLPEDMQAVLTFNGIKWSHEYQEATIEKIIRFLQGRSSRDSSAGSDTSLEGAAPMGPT
# [12] = hESC survival regulators, cell-based (AID 493140; call rule not given here;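 further: cells exposed to compounds for four days before counting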); details: human embryonic stem cell survival screen; stronger effect = higher value
# [13] = liver-stage malaria parasite growth inhibition, primary screen, cell-based, HepG2, luciferase luminescence, HepG2 viability (AID 624349; in the data active means parasite load remaining mostly below about 12%, no sharp cut-off; inactive means mostly above about 10%;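 further: 100% = mean of DMSO negative control wells on the same plate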); details: P. berghei liver stage in HepG2, luciferase luminescence, concentration not given here; parasite load remaining: stronger effect = lower value; viability: measured here: HepG2 viability without parasites
# [14] = survival rescue of mitochondrial mutant cells in low glucose, primary screen, MELAS cybrids, Rieske KO mouse fibroblasts, CellTiter-Glo (AID 1508586;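 active means mean z-score across replicates of 1.96 or higher in either the MELAS or the Rieske mutant cell line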;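 further: z relative to plate mean and SD of compound and empty wells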)
# [15] = measured here: epithelial PC-3E GFP cell survival
# [16] = measured here: mesenchymal TEM4-18 mCherry cell survival
# [17] = stronger effect = lower value, cell number ratio, induced over uninduced
# [18] = measured here: relative caspase fold change +Dox/-Dox
# [19] = measured here: total cells with miR-34 induction, stronger effect = lower value
# [20] = measured here: total cells without miR-34 induction
# [21] = MELAS cybrid survival, CellTiter-Glo 48 h, stronger effect = higher value
# [22] = Rieske KO mouse fibroblast survival, CellTiter-Glo 72 h
compound,measurement,setting,value
CCOc1ccc(NC(=O)CC(C)O)cc1 (stereo not drawn),nuclear beta-catenin stimulation,[1]; at 10 µM,-2.6% (inactive)
same,nuclear beta-catenin stimulation,"[1]; stimulation, at 2 µM",0.2%
same,insulin secretion stimulation,[2],0.2% (inactive)
same,viability decrease,[3],-0.1% (inactive)
same,tube area decrease,[4],4.3% (inactive)
same,GLP1 secretion stimulation,[5],-3.3% (inactive)
same,inhibition of viability,[6],1.4% (inactive)
same,viability decrease (inhibition),[7],-2.6% (active)
same,viability decrease (inhibition),[8],-15.7% (inactive)
same,red/green cell ratio (normalised),[9],1.16 (inactive)
same,normalised cell number,[9]; [15],0.83
same,normalised cell number,[9]; [16],0.96
same,fold change,[10]; [17],0.956 (inactive)
same,fold change,[10]; [18],0.822
same,cell count,[10]; [19],9180
same,cell count,[10]; [20],9600
same,remaining NAD,[11],10 nM (inactive)
CC(=O)N[C@@H](CC(C)C)C(=O)O,survival,[12],3.17 (inactive)
same,parasite load remaining,[13],73.5% (inactive) and 218% (inactive)
same,viability,[13],98.8% and 70.6%
same,nuclear beta-catenin stimulation,[1]; at 10 µM,0% (inactive)
same,nuclear beta-catenin stimulation,"[1]; stimulation, at 2 µM",1.3%
same,insulin secretion stimulation,[2],-1% (inactive)
same,viability decrease,[3],-27.2% (inactive)
same,tube area decrease,[4],-4.7% (inactive)
same,GLP1 secretion stimulation,[5],-1.9% (inactive)
same,inhibition of viability,[6],-7.5% (inactive)
same,viability decrease (inhibition),[7],28% (inactive)
same,viability decrease (inhibition),[8],-12.9% (inactive)
same,red/green cell ratio (normalised),[9],0.81 (inactive)
same,normalised cell number,[9]; [15],1.12
same,normalised cell number,[9]; [16],0.91
same,fold change,[10]; [17],0.893 (inactive)
same,fold change,[10]; [18],1.09
same,cell count,[10]; [19],9170
same,cell count,[10]; [20],10300
same,z-score,[14]; [21],0.637 (inactive)
same,z-score,[14]; [22],-0.175
O=C(NCC(O)CO)c1c(I)c(C(=O)NCC(O)CO)c(I)c(N(CCO)C(=O)CO)c1I (stereo not drawn),survival,[12],5.33 (inactive)
same,parasite load remaining,[13],117% (inactive)
same,viability,[13],103%
same,nuclear beta-catenin stimulation,[1]; at 10 µM,0.6% (inactive)
same,nuclear beta-catenin stimulation,"[1]; stimulation, at 2 µM",1.1%
same,insulin secretion stimulation,[2],2.2% (inactive)
same,viability decrease,[3],-0.3% (inactive)
same,tube area decrease,[4],-24.3% (inactive)
same,GLP1 secretion stimulation,[5],-2.6% (inactive)
same,inhibition of viability,[6],50.9% (active)
same,viability decrease (inhibition),[7],15.5% (inactive)
same,viability decrease (inhibition),[8],27.9% (inactive)
same,red/green cell ratio (normalised),[9],0.86 (inactive)
same,normalised cell number,[9]; [15],1.25
same,normalised cell number,[9]; [16],1.07
same,fold change,[10]; [17],0.865 (inactive)
same,fold change,[10]; [18],1.27
same,cell count,[10]; [19],8520
same,cell count,[10]; [20],9850
same,z-score,[14]; [21],-0.49 (inactive)
same,z-score,[14]; [22],-1.02
same,remaining NAD,[11],10 nM (inactive)
COc1ccc(Cc2cnc(N)nc2N)cc1OC,nuclear beta-catenin stimulation,[1]; at 10 µM,-0.5% (inactive)
same,nuclear beta-catenin stimulation,"[1]; stimulation, at 2 µM",-0.6%
same,insulin secretion stimulation,[2],0.9% (inactive)
same,viability decrease,[3],-3.05% (inactive)
same,tube area decrease,[4],-28.9% (inactive)
same,GLP1 secretion stimulation,[5],2.9% (inactive)
same,inhibition of viability,[6],-12.4% (inactive)
same,viability decrease (inhibition),[7],6.9% (inactive)
same,viability decrease (inhibition),[8],-5.4% (inactive)
same,red/green cell ratio (normalised),[9],1.2 (inactive)
same,normalised cell number,[9]; [15],1.03
same,normalised cell number,[9]; [16],1.23
same,fold change,[10]; [17],1.04 (inactive)
same,fold change,[10]; [18],0.896
same,cell count,[10]; [19],9080
same,cell count,[10]; [20],8710
same,remaining NAD,[11],10 nM (inactive)
CCCCC(CC)COc1ccc(-c2nc(-c3ccc(OC)cc3)nc(-c3ccc(OCC(CC)CCCC)cc3O)n2)c(O)c1 (stereo not drawn),nuclear beta-catenin stimulation,[1]; at 10 µM,-1% (inactive)
same,nuclear beta-catenin stimulation,"[1]; stimulation, at 2 µM",2%
same,insulin secretion stimulation,[2],0.7% (inactive)
same,viability decrease,[3],4.7% (inactive)
same,tube area decrease,[4],2.9% (inactive)
same,GLP1 secretion stimulation,[5],-2.3% (inactive)
same,inhibition of viability,[6],-5.3% (inactive)
same,viability decrease (inhibition),[7],-1.3% (active)
same,viability decrease (inhibition),[8],-8.3% (inactive)
same,red/green cell ratio (normalised),[9],0.89 (inactive)
same,normalised cell number,[9]; [15],1.25
same,normalised cell number,[9]; [16],1.12
same,fold change,[10]; [17],0.959 (inactive)
same,fold change,[10]; [18],0.849
same,cell count,[10]; [19],9430
same,cell count,[10]; [20],9840
same,remaining NAD,[11],10 nM (inactive)
CC(C)(C)NCC(O)COc1cccc2c1CCC(=O)N2 (stereo not drawn),survival,[12],7.75 (inactive)
same,parasite load remaining,[13],126% (inactive) and 79.2% (inactive)
same,viability,[13],105% and 76.8%
same,nuclear beta-catenin stimulation,[1]; at 10 µM,0.7% (inactive)
same,nuclear beta-catenin stimulation,"[1]; stimulation, at 2 µM",1.8%
same,insulin secretion stimulation,[2],1.4% (inactive)
same,viability decrease,[3],-25.9% (inactive)
same,tube area decrease,[4],-2.9% (inactive)
same,GLP1 secretion stimulation,[5],1.2% (inactive)
same,inhibition of viability,[6],-1.83% (inactive)
same,viability decrease (inhibition),[7],-26.6% (inactive)
same,viability decrease (inhibition),[8],-8.8% (inactive)
same,red/green cell ratio (normalised),[9],1.13 (inactive)
same,normalised cell number,[9]; [15],1.2
same,normalised cell number,[9]; [16],1.36
same,fold change,[10]; [17],0.805 (inactive) and 0.903 (inactive)
same,fold change,[10]; [18],0.997 and 0.693
same,cell count,[10]; [19],8680 and 7910
same,cell count,[10]; [20],10800 and 8760
same,z-score,[14]; [21],-0.229 (inactive) and 0.6 (inactive)
same,z-score,[14]; [22],-0.22 and -0.0871
same,remaining NAD,[11],10 nM (inactive)
CC(C)(C)CC(C)(C)c1cc(Cc2cc(C(C)(C)CC(C)(C)C)cc(-n3nc4ccccc4n3)c2O)c(O)c(-n2nc3ccccc3n2)c1,nuclear beta-catenin stimulation,[1]; at 10 µM,3.9% (inactive)
same,nuclear beta-catenin stimulation,"[1]; stimulation, at 2 µM",2.5%
same,insulin secretion stimulation,[2],1.7% (inactive)
same,viability decrease,[3],9.1% (inactive)
same,tube area decrease,[4],-10.3% (inactive)
same,GLP1 secretion stimulation,[5],3.4% (inactive)
same,inhibition of viability,[6],1.9% (inactive)
same,viability decrease (inhibition),[7],-54% (inactive)
same,viability decrease (inhibition),[8],7.4% (inactive)
same,red/green cell ratio (normalised),[9],0.81 (inactive)
same,normalised cell number,[9]; [15],1.28
same,normalised cell number,[9]; [16],1.04
same,fold change,[10]; [17],0.928 (inactive)
same,fold change,[10]; [18],0.844
same,cell count,[10]; [19],9130
same,cell count,[10]; [20],9830
same,remaining NAD,[11],10 nM (inactive)
O=c1[nH]c(=O)c2ccccc2o1,nuclear beta-catenin stimulation,[1]; at 10 µM,0.9% (inactive)
same,nuclear beta-catenin stimulation,"[1]; stimulation, at 2 µM",0.3%
same,insulin secretion stimulation,[2],-1.9% (inactive)
same,viability decrease,[3],-6.75% (inactive)
same,tube area decrease,[4],10.2% (inactive)
same,GLP1 secretion stimulation,[5],0.9% (inactive)
same,inhibition of viability,[6],-33.3% (inactive)
same,viability decrease (inhibition),[7],102% (active)
same,viability decrease (inhibition),[8],-5.5% (inactive)
same,red/green cell ratio (normalised),[9],0.79 (inactive)
same,normalised cell number,[9]; [15],1.11
same,normalised cell number,[9]; [16],0.88
same,fold change,[10]; [17],0.86 (inactive)
same,fold change,[10]; [18],0.838
same,cell count,[10]; [19],8540
same,cell count,[10]; [20],9930
same,remaining NAD,[11],10 nM (inactive)
CC(=O)Nc1c(I)c(NC(C)=O)c(I)c(C(=O)O)c1I,parasite load remaining,[13],58.9% (inactive)
same,viability,[13],109%
same,nuclear beta-catenin stimulation,[1]; at 10 µM,1.6% (inactive)
same,nuclear beta-catenin stimulation,"[1]; stimulation, at 2 µM",7.7%
same,insulin secretion stimulation,[2],1.5% (inactive)
same,viability decrease,[3],2.3% (inactive)
same,tube area decrease,[4],-9.3% (inactive)
same,GLP1 secretion stimulation,[5],4.3% (inactive)
same,inhibition of viability,[6],2% (inactive)
same,viability decrease (inhibition),[7],-30.8% (inactive)
same,viability decrease (inhibition),[8],-0.9% (inactive)
same,red/green cell ratio (normalised),[9],1.17 (inactive)
same,normalised cell number,[9]; [15],1.02
same,normalised cell number,[9]; [16],1.19
same,fold change,[10]; [17],0.866 (inactive)
same,fold change,[10]; [18],2.21
same,cell count,[10]; [19],11200
same,cell count,[10]; [20],13000
same,z-score,[14]; [21],0.0135 (inactive)
same,z-score,[14]; [22],0.624
same,remaining NAD,[11],10 nM (inactive)
CN1C(=O)CC(C)(c2ccccc2)C1=O (stereo not drawn),nuclear beta-catenin stimulation,[1]; at 10 µM,2.5% (inactive)
same,nuclear beta-catenin stimulation,"[1]; stimulation, at 2 µM",2%
same,insulin secretion stimulation,[2],-0.7% (inactive)
same,viability decrease,[3],-2.5% (inactive)
same,tube area decrease,[4],-16.2% (inactive)
same,GLP1 secretion stimulation,[5],2.6% (inactive)
same,inhibition of viability,[6],8.7% (inactive)
same,viability decrease (inhibition),[7],19.6% (inactive)
same,viability decrease (inhibition),[8],-5.25% (inactive)
same,red/green cell ratio (normalised),[9],1.03 (inactive)
same,normalised cell number,[9]; [15],0.99
same,normalised cell number,[9]; [16],1.02
same,fold change,[10]; [17],0.901 (inactive)
same,fold change,[10]; [18],0.963
same,cell count,[10]; [19],8480
same,cell count,[10]; [20],9410
same,remaining NAD,[11],10 nM (inactive)
